Laboratory results: PubChem BioAssay (NCI)
Compounds without any hit were thinned out: in the full panel of roughly 83,000, 20% have a hit.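 Treatment: one concentration, 48 hours, 96-well format. Scoring: percent growth, with anything below 10 considered active.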

Key:
Assay in all cases: NCI-60 one-dose screen, 48 h (100 = growth as untreated, 0 = no growth, -100 = all killed)
Conditions in all cases: 10 µM unless noted
SR leukemia = test system: SR leukemia
RPMI-8226 leukemia = test system: RPMI-8226 leukemia
OVCAR-8 ovarian = test system: OVCAR-8 ovarian
OVCAR-5 ovarian = test system: OVCAR-5 ovarian
OVCAR-4 ovarian = test system: OVCAR-4 ovarian
SK-OV-3 ovarian = test system: SK-OV-3 ovarian
IGROV1 ovarian = test system: IGROV1 ovarian
OVCAR-3 ovarian = test system: OVCAR-3 ovarian
NCI/ADR-RES ovarian = test system: NCI/ADR-RES ovarian
T-47D breast = test system: T-47D breast
BT-549 breast = test system: BT-549 breast
MDA-MB-435 melanoma = test system: MDA-MB-435 melanoma
SW-620 colon = test system: SW-620 colon
MCF7 breast = test system: MCF7 breast
HCT-116 colon = test system: HCT-116 colon
KM12 colon = test system: KM12 colon
HS 578T breast = test system: HS 578T breast
HCC-2998 colon = test system: HCC-2998 colon

Measured: growth

CCN(CC)CCCNc1ccc(Nc2ccc(OC)cc2)cc1
inactive: SR leukemia 52.9% | RPMI-8226 leukemia 64.5% | OVCAR-8 ovarian 83.1% | OVCAR-5 ovarian 108% | OVCAR-4 ovarian 84.6% | SK-OV-3 ovarian 106% | IGROV1 ovarian 37.6% | OVCAR-3 ovarian 59.6% | NCI/ADR-RES ovarian 94.7% | T-47D breast 118% | BT-549 breast 59% | MDA-MB-435 melanoma 82.7% | SW-620 colon 49.7% | MCF7 breast 110% | HCT-116 colon 82.2% | KM12 colon 85.3%

O=c1ssc(Cl)c1-c1ccccc1
inactive: SR leukemia 124% | RPMI-8226 leukemia 111% | OVCAR-8 ovarian 89.4% | OVCAR-5 ovarian 88.7% | OVCAR-4 ovarian 98.4% | SK-OV-3 ovarian 118% | IGROV1 ovarian 83.7% | HS 578T breast 104% | NCI/ADR-RES ovarian 95.9% | T-47D breast 95.7% | BT-549 breast 114% | MDA-MB-435 melanoma 98.4% | SW-620 colon 95.2% | MCF7 breast 89.3% | HCC-2998 colon 104% | KM12 colon 113%

CCCCCCCCCCCCCCCCCCOc1ccc(CC(=O)OCC[N+]2(C)CCCC2)cc1
inactive: SR leukemia 101% | RPMI-8226 leukemia 97.6% | OVCAR-8 ovarian 99.7% | OVCAR-5 ovarian 97.9% | OVCAR-4 ovarian 87.3% | SK-OV-3 ovarian 108% | IGROV1 ovarian 94.1% | OVCAR-3 ovarian 109% | HS 578T breast 95% | NCI/ADR-RES ovarian 106% | T-47D breast 95.5% | BT-549 breast 123% | SW-620 colon 95% | MCF7 breast 90.9% | HCC-2998 colon 104% | KM12 colon 101%

O=c1c2c3c(sc2n2c(-c4cc(-c5ccccc5)nn4-c4ccccc4)nnc2n1Cc1ccccc1)CCCC3
inactive: SR leukemia 13.2% | RPMI-8226 leukemia 14.2% | OVCAR-8 ovarian 49.5% | OVCAR-5 ovarian 113% | OVCAR-4 ovarian 83.2% | SK-OV-3 ovarian 133% | OVCAR-3 ovarian 101% | HS 578T breast 356% | NCI/ADR-RES ovarian 80.4% | T-47D breast 72.5% | BT-549 breast 97.4% | MDA-MB-435 melanoma 85.2% | SW-620 colon 83.2% | MCF7 breast 68.3% | HCT-116 colon 55.4% | HCC-2998 colon 98.8% | KM12 colon 84.1%

COc1ccc2c(c1)O/C(=C/c1ccc(OCC(=O)c3ccccc3)cc1)C2=O
inactive: SR leukemia 72.7% | RPMI-8226 leukemia 99.7% | OVCAR-8 ovarian 111% | OVCAR-5 ovarian 88.6% | OVCAR-4 ovarian 113% | SK-OV-3 ovarian 125% | OVCAR-3 ovarian 90.1% | HS 578T breast 350% | NCI/ADR-RES ovarian 93.1% | T-47D breast 97.4% | BT-549 breast 119% | MDA-MB-435 melanoma 87% | SW-620 colon 131% | MCF7 breast 118% | HCT-116 colon 94.1% | HCC-2998 colon 114% | KM12 colon 105%

Cc1ccc(-c2cc3c(cc2O)C2CCCCC2(N2CCOCC2)O3)cc1 (centres undefined)
inactive: SR leukemia 86% | RPMI-8226 leukemia 96% | OVCAR-8 ovarian 102% | OVCAR-5 ovarian 110% | OVCAR-4 ovarian 91% | SK-OV-3 ovarian 104% | IGROV1 ovarian 104% | HS 578T breast 108% | NCI/ADR-RES ovarian 99.1% | T-47D breast 85% | BT-549 breast 95.4% | MDA-MB-435 melanoma 98.4% | SW-620 colon 117% | MCF7 breast 88.5% | HCT-116 colon 97.3% | HCC-2998 colon 106% | KM12 colon 109%

Cc1nn(-c2ccccc2)c2nc3c(c(-c4ccc(Cl)cc4)c12)CNC1(CCSCC1)N3
inactive: SR leukemia 96.8% | RPMI-8226 leukemia 109% | OVCAR-8 ovarian 105% | OVCAR-5 ovarian 98.2% | OVCAR-4 ovarian 98.9% | SK-OV-3 ovarian 98.9% | IGROV1 ovarian 99.1% | OVCAR-3 ovarian 104% | HS 578T breast 99.8% | NCI/ADR-RES ovarian 97.3% | T-47D breast 84.3% | MDA-MB-435 melanoma 99.8% | SW-620 colon 92.8% | MCF7 breast 93% | HCT-116 colon 90.7% | HCC-2998 colon 101% | KM12 colon 98.3%

N#CC1=C(c2ccc(Br)cc2)NC(SCC(=O)c2ccc(Br)cc2)NC1=O (centres undefined)
inactive: SR leukemia 101% | RPMI-8226 leukemia 107% | OVCAR-8 ovarian 103% | OVCAR-5 ovarian 101% | OVCAR-4 ovarian 101% | SK-OV-3 ovarian 110% | IGROV1 ovarian 114% | OVCAR-3 ovarian 102% | HS 578T breast 97% | NCI/ADR-RES ovarian 107% | T-47D breast 92.8% | BT-549 breast 99.1% | SW-620 colon 101% | MCF7 breast 101% | HCT-116 colon 96.5% | HCC-2998 colon 106% | KM12 colon 101%

CCn1c(C)nc2cc(C(N)=O)ccc21
inactive: SR leukemia 104% | RPMI-8226 leukemia 80.9% | OVCAR-8 ovarian 96.2% | OVCAR-5 ovarian 92.6% | OVCAR-4 ovarian 98.2% | SK-OV-3 ovarian 105% | IGROV1 ovarian 109% | NCI/ADR-RES ovarian 97% | T-47D breast 113% | BT-549 breast 111% | MDA-MB-435 melanoma 131% | SW-620 colon 100% | MCF7 breast 91.5% | HCT-116 colon 94.6% | HCC-2998 colon 96.9% | KM12 colon 107%
